# Reference: PubChem BioAssay (Tox21)
# Several values for one entry are separate records, joined by “and”; a condition that tells them apart may be missing. Identical values can stand only once. Results filed as inconclusive are left out. Entries that show only a call come without a potency. Some structures have more than one record in an assay (separate samples or runs), and their calls can disagree. Activity calls are given as the source filed them. Unless noted, the call rests on the fitted dose curve.
# What was measured:
# [1] = Nuclear factor erythroid 2-related factor 2/antioxidant responsive element (Nrf2/ARE) small molecule agonists: qHTS cell viability counter screen in human keratinocytes (AID 1919968; active means well fitted curve in the direction sought with a large enough effect in the repeat runs; an effect the other way counts as inactive or inconclusive; further: nearly all actives have a fitted effect of over 55% in size; further: potency means the concentration at half of the fitted maximal effect)
# In short: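 HaCaT ARE reporter line, 1,500 cells/well; 5 h settle, 37 C/5% CO2; cpd in DMSO pinned; 23 h exposure; CellTiter-Fluor, 1 h; fluorescence.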
# [2] = Nuclear factor erythroid 2-related factor 2/antioxidant responsive element (Nrf2/ARE) small molecule agonists: luciferase reporter gene qHTS assay in human keratinocytes (AID 1919969); further: nearly all actives have a fitted effect of over 35% in size; further: potency means the concentration at half of the fitted maximal effect
# [3] = molecular target: Gonadotropin-releasing hormone receptor (Homo sapiens) (UniProt P30968); test: Human gonadotropin-releasing hormone receptor (GnRHR) small molecule agonists, calcium flux assay in GnRHR-HEK293 cells (AID 1920063); further: nearly all actives have a fitted effect of over 35% in size
# Sequence of Gonadotropin-releasing hormone receptor (Homo sapiens) (P30968 whole entry, looked up): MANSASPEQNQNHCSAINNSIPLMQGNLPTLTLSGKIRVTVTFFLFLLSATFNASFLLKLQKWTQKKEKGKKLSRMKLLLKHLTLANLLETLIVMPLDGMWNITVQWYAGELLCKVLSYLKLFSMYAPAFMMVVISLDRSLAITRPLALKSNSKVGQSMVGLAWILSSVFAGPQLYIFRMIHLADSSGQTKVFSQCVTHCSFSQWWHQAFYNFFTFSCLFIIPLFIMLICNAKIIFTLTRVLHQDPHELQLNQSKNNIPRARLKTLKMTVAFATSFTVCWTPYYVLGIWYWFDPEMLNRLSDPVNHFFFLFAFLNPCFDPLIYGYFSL
# In short: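 GnRHR-HEK293, 1500 cells/well, 18 h 37 C/5% CO2; Ca dye 1 h 37 C; cpd pinned (DMSO), agonist mode; kinetic FL 480/540, 3 min, 1 s reads; 15 conc, n=3.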
# [4] = molecular target: KiSS-1 receptor (Homo sapiens) (UniProt Q969F8); test: Human kisspeptin (KISS1R) small molecule agonists, calcium flux assay in KISS1R-HEK293 cells (AID 1920064; active means well fitted curve in the direction sought with a large enough effect in the repeat runs; an effect the other way counts as inactive or inconclusive)
# Sequence of KiSS-1 receptor (Homo sapiens) (Q969F8 whole entry, looked up): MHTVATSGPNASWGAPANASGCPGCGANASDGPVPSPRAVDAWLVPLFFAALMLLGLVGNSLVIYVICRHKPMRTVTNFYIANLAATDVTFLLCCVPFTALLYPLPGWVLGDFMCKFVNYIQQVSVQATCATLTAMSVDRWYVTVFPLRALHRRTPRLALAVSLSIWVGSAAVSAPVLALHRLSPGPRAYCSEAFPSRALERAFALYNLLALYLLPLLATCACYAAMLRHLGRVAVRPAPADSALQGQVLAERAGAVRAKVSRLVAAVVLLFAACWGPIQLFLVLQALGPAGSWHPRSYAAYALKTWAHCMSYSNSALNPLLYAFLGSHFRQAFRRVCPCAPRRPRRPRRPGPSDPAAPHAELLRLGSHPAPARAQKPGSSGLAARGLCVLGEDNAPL
# In short: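 Stable human KISS1R HEK293 line; 18 h plating, 37 C/5% CO2; calcium dye 1 h 37 C; compound pin transfer; kinetic fluorescence Ex/Em 480/540, 3 min.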
# [5] = G protein-coupled receptor (GPCR) small molecule agonists, calcium flux assay: HEK293 wild type cell line counter screen (AID 1920065)
# In short: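 Kinetic fluorescence at Ex/Em 480/540, recorded every second over 3 min, served as the read-out after compound addition. Each compound was tested at 15 concentrations in triplicate on cells pre-loaded with calcium dye for 1 h.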
# [6] = p53 small molecule agonists, cell-based qHTS assay with human liver microsomes (AID 1963577);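 further: p53 response element beta-lactamase reporter cells with liver microsomes plus NADPH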
# In short: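 HLM-supplemented p53RE-bla reporter assay: 16 h compound exposure at 37 C, microsomes and NADPH each 0.5 mg/mL final, read by fluorescence intensity.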
# [7] = p53 small molecule agonists, cell-based qHTS assay with rat liver microsomes (AID 1963578)
# In short: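 Quantitative HTS of the Tox21 10K library: p53RE-bla cells, rat liver microsomes plus NADPH at 0.5 mg/mL final each, 16 h at 37 C, beta-lactamase fluorescence detection.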
# [8] = p53 small molecule agonists, cell-based qHTS assay with human liver microsomes: qHTS cell viability counter screen (AID 1963579); further: nearly all actives have a fitted effect of over 45% in size; further: potency means the concentration at half of the fitted maximal effect
# In short: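 Viability of p53RE-bla cells is measured as CellTiter-Glo luminescence following a 16 h, 37 C incubation with compound, liver microsomes from human donors and NADPH.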
# [9] = p53 small molecule agonists, cell-based qHTS assay with rat liver microsomes: qHTS cell viability counter screen (AID 1963580); further: nearly all actives have a fitted effect of over 45% in size; further: potency means the concentration at half of the fitted maximal effect
# In short: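 Viability is assessed in parallel with the p53 reporter read: HCT-116 p53RE-bla cells receive compounds plus rat microsomes and NADPH (0.5 mg/mL final apiece), incubate 16 h at 37 C, and then CellTiter-Glo luminescence is recorded.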
# [10] = p53 small molecule agonists, cell-based qHTS assay: qHTS cell viability counter screen (AID 1963581); further: nearly all actives have a fitted effect of over 45% in size; further: potency means the concentration at half of the fitted maximal effect
# In short: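 HCT-116 p53RE-bla cells, 4,000/well, plated 5 h before compound pin transfer; 16 h at 37 C; bla substrate 2 h RT; then CellTiter-Glo, 30 min RT, luminescence.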
# [11] = p53 small molecule agonists, cell-based qHTS assay (AID 1963582; active means well fitted activation curve with a large enough effect in the signal ratio in the repeat runs, not every such curve was filed as active; the % refers to the signal ratio; further: potency means the concentration at half of the fitted maximal effect)
# In short: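 Reporter line: p53RE-bla. Pre-incubation 5 h, 37 C, 5% CO2; compound (DMSO, pin tool) 16 h, 37 C; B/G FRET substrate 2 h RT; fluorescence intensity read.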
# [12] = molecular target: 5-hydroxytryptamine receptor 2A (Homo sapiens) (UniProt P28223); test: 5-hydroxytryptamine receptor 2A (HTR2A) small molecule antagonists, cell-based qHTS assay (AID 1963586); further: nearly all actives have a fitted effect of over 45% in size; further: potency means the concentration at half of the fitted maximal effect
# Sequence of 5-hydroxytryptamine receptor 2A (Homo sapiens) (P28223 whole entry, looked up): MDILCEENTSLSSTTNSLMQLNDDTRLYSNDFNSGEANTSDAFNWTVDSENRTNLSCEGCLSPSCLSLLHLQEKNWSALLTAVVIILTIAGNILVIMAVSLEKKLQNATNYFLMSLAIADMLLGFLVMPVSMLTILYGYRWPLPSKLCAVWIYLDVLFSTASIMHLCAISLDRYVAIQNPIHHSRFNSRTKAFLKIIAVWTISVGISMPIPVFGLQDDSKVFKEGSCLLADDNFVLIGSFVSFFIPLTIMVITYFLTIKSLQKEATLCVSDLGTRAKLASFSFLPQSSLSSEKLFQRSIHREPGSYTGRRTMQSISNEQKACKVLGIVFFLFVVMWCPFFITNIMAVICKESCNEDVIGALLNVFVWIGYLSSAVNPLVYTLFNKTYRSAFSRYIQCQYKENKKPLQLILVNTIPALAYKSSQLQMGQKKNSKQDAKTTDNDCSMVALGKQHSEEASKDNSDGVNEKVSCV
# In short: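 Antagonist-mode intracellular calcium assay: DOI (4 nM) added after 5 min compound pre-incubation at room temperature to dye-loaded HTR2A-CHO cells. Fluorescence followed for 3 min, sampled every second.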
# [13] = molecular target: 5-hydroxytryptamine receptor 2A (Homo sapiens) (UniProt P28223); test: 5-hydroxytryptamine receptor 2A (HTR2A) small molecule agonists, cell-based qHTS assay (AID 1963587); further: nearly all actives have a fitted effect of over 30% in size
# In short: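 CHO cells stably expressing human HTR2A, plated 18 h, loaded with calcium dye 1 h at 37 C. Agonist mode: compounds added and intracellular calcium fluorescence recorded kinetically for 2 min at 1 sec intervals.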
# [14] = molecular target: Muscarinic acetylcholine receptor M1 (Homo sapiens) (UniProt P11229); test: Cholinergic receptor muscarinic 1 (CHRM1) small molecule agonists, cell-based qHTS assay (AID 1963589); further: nearly all actives have a fitted effect of over 35% in size
# Sequence of Muscarinic acetylcholine receptor M1 (Homo sapiens) (P11229 whole entry, looked up): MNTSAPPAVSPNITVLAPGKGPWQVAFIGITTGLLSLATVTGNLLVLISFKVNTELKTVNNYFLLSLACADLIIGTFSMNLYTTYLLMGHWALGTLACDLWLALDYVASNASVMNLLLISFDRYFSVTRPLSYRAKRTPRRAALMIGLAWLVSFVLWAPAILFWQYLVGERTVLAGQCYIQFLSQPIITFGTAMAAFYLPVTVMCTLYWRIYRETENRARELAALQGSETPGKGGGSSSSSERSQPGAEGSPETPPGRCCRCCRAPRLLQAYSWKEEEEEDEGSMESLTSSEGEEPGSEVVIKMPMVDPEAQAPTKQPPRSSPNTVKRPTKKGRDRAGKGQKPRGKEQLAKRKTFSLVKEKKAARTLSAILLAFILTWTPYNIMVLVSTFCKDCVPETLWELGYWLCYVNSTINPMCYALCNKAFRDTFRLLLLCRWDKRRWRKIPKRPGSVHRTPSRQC
# In short: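 Human M1 in stable CHO line; 18 h plating, 1 h dye load 37 C; cpd added (agonist mode); Ca2+ fluorescence kinetic read, 1 s intervals; 15 conc, 3 runs.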
# [15] = cAMP Responsive Elements (CRE) small molecule agonists, cell-based qHTS assay (AID 1963590)
# In short: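 HEK 293T CRE-bla, 2,000 cells/well, 18 h preincubation 37 C/5% CO2; cpds (DMSO) pinned, 3 h; LiveBLAzer B/G FRET substrate, 2 h RT.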
# [16] = cAMP Responsive Elements (CRE) small molecule antagonists, cell-based qHTS assay (AID 1963591; active means well fitted inhibition curve with a large enough effect in the signal ratio in the repeat runs, not every such curve was filed as active; the % refers to the signal ratio)
# In short: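 Beta-lactamase reporter read by FRET substrate (LiveBLAzer B/G) after 2 h at room temperature. CRE-bla HEK293T cells had received compound plus 0.25 uM (final) NKH477 for 3 h at 37 °C.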
# [17] = molecular target: Beta-2 adrenergic receptor (Homo sapiens) (UniProt P07550); test: Adrenergic beta2 receptor (ADRB2) small molecule antagonists, cell-based qHTS assay (AID 1963592); further: series mostly up to about 92 µM; nearly all actives have a fitted effect of over 50% in size
# Sequence of Beta-2 adrenergic receptor (Homo sapiens) (P07550 whole entry, looked up): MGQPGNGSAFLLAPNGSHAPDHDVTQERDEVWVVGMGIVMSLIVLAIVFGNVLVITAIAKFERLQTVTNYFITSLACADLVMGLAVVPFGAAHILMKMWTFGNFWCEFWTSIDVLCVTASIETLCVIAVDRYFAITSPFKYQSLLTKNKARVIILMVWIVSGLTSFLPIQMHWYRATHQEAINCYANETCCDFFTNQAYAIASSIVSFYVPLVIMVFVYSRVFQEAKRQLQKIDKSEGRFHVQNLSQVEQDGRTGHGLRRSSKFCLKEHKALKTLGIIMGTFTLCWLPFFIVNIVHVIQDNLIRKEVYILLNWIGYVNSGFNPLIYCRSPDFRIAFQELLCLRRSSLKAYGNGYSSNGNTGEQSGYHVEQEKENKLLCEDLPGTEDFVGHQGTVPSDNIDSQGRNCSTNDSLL
# In short: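 Cells (CHO, stable ADRB2 overexpression) incubated 18-20hr at 37C; compounds added from DMSO; agonist mix (1nM isoproterenol, 100uM IBMX, 25uM Ro-20-1724) added; 0.5hr RT; d2-cAMP and anti-cAMP-cryptate added; 1hr RT; 665/615 nm read.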
# [18] = molecular target: D(2) dopamine receptor (Homo sapiens) (UniProt P14416); test: Dopamine D2 receptor (DRD2) small molecule agonists, cell-based qHTS assay (AID 1963594); further: nearly all actives have a fitted effect of over 35% in size
# Sequence of D(2) dopamine receptor (Homo sapiens) (P14416 whole entry, looked up): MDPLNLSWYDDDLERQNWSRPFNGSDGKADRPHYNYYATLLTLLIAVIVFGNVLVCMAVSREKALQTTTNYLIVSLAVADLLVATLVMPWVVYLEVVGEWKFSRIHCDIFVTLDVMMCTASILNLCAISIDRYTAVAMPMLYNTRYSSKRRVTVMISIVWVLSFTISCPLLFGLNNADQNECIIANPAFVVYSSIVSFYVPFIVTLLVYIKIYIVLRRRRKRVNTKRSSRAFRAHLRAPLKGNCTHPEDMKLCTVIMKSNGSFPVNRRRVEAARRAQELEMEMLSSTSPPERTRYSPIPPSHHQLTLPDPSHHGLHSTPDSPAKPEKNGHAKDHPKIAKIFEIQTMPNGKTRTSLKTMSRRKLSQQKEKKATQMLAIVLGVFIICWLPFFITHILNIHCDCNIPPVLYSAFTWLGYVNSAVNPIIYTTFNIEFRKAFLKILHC
# In short: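 HEK293 cells stably expressing human DRD2, pre-treated with PDE inhibitor Ro20-1724 (0.1 mM final) and compound 10 min at room temperature, then stimulated with NKH477 (200nM […]) for 30 min. cAMP read by HTRF (665/620 nm).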
# [19] = molecular target: D(2) dopamine receptor (Homo sapiens) (UniProt P14416); test: Dopamine D2 receptor (DRD2) small molecule antagonists, cell-based qHTS assay (AID 1963595; active means well fitted inhibition curve with a large enough effect in the signal ratio in the repeat runs, with a control signal flat; the % refers to the signal ratio; further: potency means the concentration at half of the fitted maximal effect)
# In short: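 HTRF cAMP read-out at 665 and 620 nm emission (340 nm excitation). Antagonist mode: compounds were tested against 12 nM quinpirole in DRD2-HEK293 cells, with 200 nM NKH477 raising cAMP and 0.1 mM Ro20-1724 blocking its breakdown.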
# [20] = molecular target: Muscarinic acetylcholine receptor M1 (Homo sapiens) (UniProt P11229); test: Cholinergic receptor muscarinic 1 (CHRM1) small molecule antagonists, cell-based qHTS assay (AID 1963588); further: nearly all actives have a fitted effect of over 40% in size
# In short: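 CHRM1-CHO calcium-flux assay, antagonist mode. Cells were seeded 18 h, dye-loaded 1 h at 37 C and given compound for 5 min at RT, then acetylcholine was added at 50nM. FDSS fluorescence was read 3 min; 15 concentrations, three runs.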
Structure (SMILES),Potency [1],Potency [2],Potency [3],Potency [4],Potency [5],Potency [6],Potency [7],Potency [8],Potency [9],Potency [10],Potency [11],Potency [12],Potency [13],Potency [14],Potency [15],Potency [16],Potency [17],Potency [18],Potency [19],Potency [20]
CCOC(=O)c1ccc(OCCN2C[C@H](O)[C@@H](O)[C@H](O)[C@H]2CO)cc1,inactive,inactive,inactive,inactive,inactive,inactive,inactive,inactive,inactive,inactive,inactive,inactive,inactive,inactive,inactive,inactive,inactive,inactive,inactive,
CN1CCCC1,inactive,inactive,inactive,inactive,inactive,inactive,inactive,inactive,inactive,inactive,inactive,inactive,inactive,,inactive,inactive,,inactive,inactive,inactive
CCOCCOCCOCCO,inactive,inactive,inactive,inactive,inactive,inactive,inactive,inactive,inactive,inactive,inactive,inactive,inactive,inactive,inactive,inactive,inactive,inactive,inactive,
CN(C)CCCNCCCN,inactive,inactive,inactive,inactive,inactive,inactive,inactive,inactive,inactive,inactive,inactive,inactive,inactive,inactive,inactive,inactive,inactive,inactive,inactive,
COC(=O)c1ccc([N+](=O)[O-])cc1,inactive,inactive,inactive,inactive,inactive,inactive,inactive,inactive,inactive,inactive,inactive,inactive,inactive,inactive,inactive,inactive,inactive,inactive,inactive,
CC1=CC(=O)[C@H]2C[C@@H]1C2(C)C,inactive,inactive,inactive,inactive,inactive,inactive,inactive,inactive,inactive,inactive,inactive,inactive,,inactive,inactive,inactive,inactive,inactive,inactive,inactive
CC1=CC(=O)c2ccccc2C1=O,27.3 µM (active) and 26.6 µM (active),13.3 µM (active),inactive,inactive,inactive,inactive,inactive,inactive,inactive,40.8 µM (active) and inactive,inactive,inactive,,inactive,,inactive,inactive,inactive,inactive,inactive
CCCC(C)CO (centres undefined),inactive,inactive,inactive,inactive,inactive,inactive,inactive,inactive,inactive,inactive,inactive,inactive,,inactive,inactive,inactive,inactive,inactive,inactive,inactive
O=C(c1ccc2c(c1)C(=O)OC2=O)c1ccc2c(c1)C(=O)OC2=O,inactive,inactive,inactive,inactive,inactive,inactive,inactive,inactive,inactive,inactive,inactive,,inactive,inactive,inactive,inactive,inactive,,,inactive
COC(=O)c1cc(Cl)c(NC(C)=O)cc1OC,inactive,inactive,inactive,inactive,inactive,inactive,inactive,inactive,inactive,inactive,inactive,inactive,,inactive,inactive,inactive,inactive,inactive,inactive,inactive
NCCc1ccc(O)c(O)c1,inactive,inactive,inactive,inactive,inactive,inactive,inactive,inactive,inactive,inactive,inactive,inactive,,inactive,inactive,inactive,inactive,,inactive,inactive
Nc1ccccc1S(=O)(=O)O,inactive,inactive,inactive,inactive,inactive,inactive,inactive,inactive,inactive,inactive,inactive,inactive,,inactive,inactive,inactive,inactive,,inactive,inactive
O=C1CCCc2ccccc21,inactive,inactive,inactive,inactive,inactive,inactive,inactive,inactive,inactive,inactive,inactive,inactive,,,inactive,inactive,inactive,inactive,inactive,inactive
CC(C)OCCO,inactive,inactive,inactive,inactive,inactive,inactive,inactive,inactive,inactive,inactive,inactive,inactive,,inactive,inactive,,inactive,inactive,inactive,inactive
O=Nc1ccc(Nc2ccccc2)cc1,27.4 µM (active),9.74 µM (active) and 24.3 µM (active),inactive,inactive,inactive,inactive,inactive,inactive and 36.3 µM (active),40.8 µM (active),inactive,43.4 µM (active),844 nM (active) and 5.3 µM (active),,inactive,,,,inactive,54.5 µM (active),inactive
